Activity calls are given as the source filed them.
Legend:
[1] = compounds binding Alexa647 anti-His antibody – biochemical, small-molecule microarray, 635 nm fluorescence, artefact control for SMM control protein annotation, primary screen (AID 1128); details: higher = more signal;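 further: score merges feature fluorescence with signal-to-noise for each printed compound spot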
[2] = system: Human papillomavirus type 1a E7 protein (residues 1-88); test: HPV1a E7 small-molecule binders, primary screen, biochemical, small-molecule microarray, residues 1-88, 635 nm (AID 1129); details: small-molecule microarray binding, fluorescence 635 nm; higher = more signal
[3] = molecular target: Focal adhesion kinase 1 (Homo sapiens) (UniProt Q05397); test: PTK2 protein binding on printed compound slides – biochemical, small-molecule microarray, 635/667 nm fluorescence, BSA, DTT, primary screen (AID 1130); details: 635 nm fluorescence, higher = more signal;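 further: composite of spot emission at 667 nm and signal to noise over triplicate slides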
Chain of Focal adhesion kinase 1 (Homo sapiens) (Q05397 whole entry, looked up): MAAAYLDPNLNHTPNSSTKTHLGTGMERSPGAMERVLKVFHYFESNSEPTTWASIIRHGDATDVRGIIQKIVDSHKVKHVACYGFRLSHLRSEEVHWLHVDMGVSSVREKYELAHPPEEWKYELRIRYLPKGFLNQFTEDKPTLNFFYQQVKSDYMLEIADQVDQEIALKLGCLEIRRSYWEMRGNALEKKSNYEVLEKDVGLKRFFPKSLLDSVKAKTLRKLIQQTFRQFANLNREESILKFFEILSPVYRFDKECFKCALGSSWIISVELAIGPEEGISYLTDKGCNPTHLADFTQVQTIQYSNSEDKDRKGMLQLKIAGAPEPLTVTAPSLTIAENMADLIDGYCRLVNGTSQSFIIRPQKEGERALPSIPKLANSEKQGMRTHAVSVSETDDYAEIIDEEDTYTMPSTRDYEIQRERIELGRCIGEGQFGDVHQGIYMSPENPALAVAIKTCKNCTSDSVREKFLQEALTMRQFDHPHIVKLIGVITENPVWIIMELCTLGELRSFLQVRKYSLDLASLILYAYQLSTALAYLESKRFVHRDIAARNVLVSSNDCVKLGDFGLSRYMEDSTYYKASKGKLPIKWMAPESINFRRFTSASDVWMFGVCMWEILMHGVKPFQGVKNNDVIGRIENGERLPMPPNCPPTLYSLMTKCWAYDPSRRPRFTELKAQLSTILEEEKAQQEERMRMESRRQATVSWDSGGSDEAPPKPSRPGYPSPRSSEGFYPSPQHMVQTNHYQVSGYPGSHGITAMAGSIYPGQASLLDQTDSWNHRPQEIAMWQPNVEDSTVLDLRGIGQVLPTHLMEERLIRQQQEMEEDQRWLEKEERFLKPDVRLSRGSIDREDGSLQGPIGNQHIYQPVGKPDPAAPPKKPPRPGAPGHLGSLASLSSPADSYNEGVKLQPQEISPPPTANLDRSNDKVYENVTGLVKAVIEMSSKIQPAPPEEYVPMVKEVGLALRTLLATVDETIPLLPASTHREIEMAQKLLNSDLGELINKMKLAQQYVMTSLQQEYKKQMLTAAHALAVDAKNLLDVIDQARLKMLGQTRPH

[4] = system: Fibrinogen (Alexa647-labelled); test: Alexa647-fibrinogen binding to printed small molecules – biochemical, small-molecule microarray, 635/667 nm fluorescence, artefact control for SMM control-protein annotation, profiling panel (AID 1131); details: fibrinogen-A647 binding fluorescence, higher = more signal;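 further: z-score merges 667 nm fluorescence with per-spot signal-to-noise over triplicate slides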
[5] = molecular target: Follistatin (Homo sapiens) (UniProt P19883); test: FST protein binding to printed compounds – biochemical, small-molecule microarray, 635/667 nm fluorescence, primary screen (AID 1132); details: 635 nm fluorescence, higher = more signal
Chain of Follistatin (Homo sapiens) (P19883 whole entry, looked up): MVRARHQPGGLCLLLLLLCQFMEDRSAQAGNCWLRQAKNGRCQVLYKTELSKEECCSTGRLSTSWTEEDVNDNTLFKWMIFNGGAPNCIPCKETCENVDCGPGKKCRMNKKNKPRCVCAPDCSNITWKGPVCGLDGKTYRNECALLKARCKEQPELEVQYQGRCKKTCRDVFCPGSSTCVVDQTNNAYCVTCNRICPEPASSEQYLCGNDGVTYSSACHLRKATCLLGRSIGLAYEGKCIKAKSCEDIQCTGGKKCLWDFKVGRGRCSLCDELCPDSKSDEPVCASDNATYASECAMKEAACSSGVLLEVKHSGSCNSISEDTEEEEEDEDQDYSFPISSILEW

[6] = molecular target: Fibroblast growth factor 2 (Homo sapiens) (UniProt P09038); test: basic fibroblast growth factor binding to printed compounds – biochemical, small-molecule microarray, 635/667 nm fluorescence, primary screen (AID 1133); details: FGF2, fluorescence 635/667, higher = more signal
Chain of Fibroblast growth factor 2 (Homo sapiens) (P09038 whole entry, looked up): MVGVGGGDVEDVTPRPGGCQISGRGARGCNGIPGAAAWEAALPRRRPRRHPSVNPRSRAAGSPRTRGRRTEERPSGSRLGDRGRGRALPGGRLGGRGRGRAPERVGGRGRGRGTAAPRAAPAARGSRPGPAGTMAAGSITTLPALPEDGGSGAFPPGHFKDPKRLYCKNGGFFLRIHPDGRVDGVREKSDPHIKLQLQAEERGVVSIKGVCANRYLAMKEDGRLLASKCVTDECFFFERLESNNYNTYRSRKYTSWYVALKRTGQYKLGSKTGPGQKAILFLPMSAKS

[7] = JC-1 mitochondrial potential readout, lung cancer cells – cell-based, A549, JC-1 fluorescence, basal, 24 h, 100 nL, profiling panel (AID 1138); details: higher = more signal;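 further: A549 lung adenocarcinoma cells under basal conditions with no added stimulus; test concentration not given here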
Lefty1 = Lefty1 protein binding to printed compounds – biochemical, small-molecule microarray, 635/667 nm fluorescence, primary screen (AID 1139); details: fluorescence 635/667, higher = more signal
[8] = system: wheat germ agglutinin (Triticum aestivum), Alexa647-labelled; test: Alexa647-WGA lectin binding to printed small molecules – biochemical, small-molecule microarray, 635/667 nm fluorescence, artefact control for SMM control-protein annotation, profiling panel (AID 1140); details: WGA-A647 binding, 635 nm fluorescence, higher = more signal;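 further: score merges 667 nm feature emission with signal to noise over triplicate slides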
[9] = molecular target: Luciferin 4-monooxygenase (Photinus pyralis) (UniProt P08659); test: inhibition of purified Photinus pyralis luciferase – biochemical, luminescence, purified enzyme, 2006 set, primary screen (AID 1141); details: purified firefly luciferase, SteadyGlo luminescence, 30 min; higher = more signal, called active from +8 up or from −8 down;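 further: cell-free assay with purified firefly luciferase at 100 ng per well in PBS; test concentration not given here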
Chain of Luciferin 4-monooxygenase (Photinus pyralis) (P08659 whole entry, looked up): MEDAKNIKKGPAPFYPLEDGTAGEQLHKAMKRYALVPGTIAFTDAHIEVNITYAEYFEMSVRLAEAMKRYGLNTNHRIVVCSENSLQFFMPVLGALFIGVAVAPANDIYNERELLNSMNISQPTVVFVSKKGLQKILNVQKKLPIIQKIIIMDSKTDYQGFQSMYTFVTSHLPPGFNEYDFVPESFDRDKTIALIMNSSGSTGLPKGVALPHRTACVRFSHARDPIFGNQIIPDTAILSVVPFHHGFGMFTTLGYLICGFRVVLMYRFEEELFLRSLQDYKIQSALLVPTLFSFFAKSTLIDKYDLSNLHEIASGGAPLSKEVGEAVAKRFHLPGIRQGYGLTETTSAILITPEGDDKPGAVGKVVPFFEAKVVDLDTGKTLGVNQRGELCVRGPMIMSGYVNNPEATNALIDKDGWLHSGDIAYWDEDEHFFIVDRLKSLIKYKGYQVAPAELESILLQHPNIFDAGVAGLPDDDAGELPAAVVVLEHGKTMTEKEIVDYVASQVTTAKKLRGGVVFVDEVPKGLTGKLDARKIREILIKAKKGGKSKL

| Structure (SMILES) | composite z-score [1] | composite z-score [2] | composite z-score [3] | composite z-score [4] | composite z-score [5] | composite z-score [6] | z-score [7] | composite z-score (Lefty1) | composite z-score [8] | z-score [9] |
| --- | --- | --- | --- | --- | --- | --- | --- | --- | --- | --- |
| NCCCCCNC(=O)[C@@H]1C[C@@H]2C(=O)N3CCC[C@H]3C(=O)N2[C@@H]1c1ccc(O)cc1 | 0.509 | 1.18 | 0.139 | 0.788 | 1.17 | 0.428 | 0.375 | 1.08 | 0.955 | -0.444 (inactive) |
| CC(C)C[C@@H]1NC(=O)[C@H]2C[C@@H](C(=O)NCCCCCN)[C@@H](c3cccc(OCCO)c3)N2C1=O | 1.22 | 0.334 | -0.0639 | 0.133 | -0.214 | 0.181 | 0.34 | -0.813 | 0.817 | -1.07 (inactive) |
| COCCOC(=O)N1C(=O)[C@@]2(c3cc(C#CCNC(N)=O)ccc31)[C@H](c1ccc(OCCO)cc1)N1[C@H](c3ccccc3)[C@H](c3ccccc3)OC(=O)[C@H]1[C@@H]2C(=O)NC[C@H](O)c1ccccc1 | 0.626 | 0.984 | 0.445 | 0.942 | 1.37 | 1 | -1.19 | 1.16 | 0.768 | 0.0945 (inactive) |
| COC(=O)C(CC#Cc1ccc2c(c1)[C@]1(C(=O)N2)[C@H](C(=O)Nc2nc3ccccc3s2)[C@H]2C(=O)O[C@H](c3ccccc3)[C@H](c3ccccc3)N2[C@@H]1c1ccc(OCCO)cc1)C(=O)OC | 1.94 | 1.1 | 0.539 | 0.978 | 1.45 | 1.39 | -1.94 | 1.27 | 1.07 | -4.66 (inactive) |
| COCCOC(=O)N1C(=O)[C@@]2(c3cc(C#CCNC(N)=O)ccc31)[C@H](c1ccc(O)cc1)N1[C@H](c3ccccc3)[C@H](c3ccccc3)OC(=O)[C@H]1[C@@H]2C(=O)N1CCN(c2ncccn2)CC1 | 1.22 | 1.2 | 0.634 | 0.865 | 0.902 | 0.671 | -1.91 | 0.707 | 0.991 | -0.391 (inactive) |
| C=CCC(OC(C)=O)[C@@H]1[C@@H](N(Cc2ccc(-c3cccc(C(F)(F)F)c3)o2)C(=O)c2cccc3ccccc23)c2cc(OCCCO)ccc2N1C(=O)Cc1ccc(OC)cc1 (stereo not given in full) | -0.0466 | -1.02 | -0.104 | -0.765 | 0.998 | -0.0117 | -0.465 | 0.229 | 0.0854 | 0.638 (inactive) |
| COCCCNC(=O)[C@@]1(Sc2ccc(C)cc2)CC(=O)N(Cc2ccccc2Cl)[C@@H]1c1ccc(CO)cc1I | 1.32 | -0.943 | 0.345 | -1.49 | -0.242 | -0.765 | 0.919 | -0.959 | -0.691 | -0.181 (inactive) |
| COc1ccc(C(=O)Nc2cccc(CN3C(=O)[C@]4(O[C@H](CCn5cc([C@H](O)c6ccccc6)nn5)[C@@H]([Si](C)(C)c5ccc(OC)cc5)[C@@H]4C)c4ccccc43)c2)cc1 | 1.07 | 0.514 | 0.31 | 0.242 | 1.19 | 0.348 | 0.456 | 0.752 | 0.12 | 0.889 (inactive) |
| CCOC(=O)C[C@H]1[C@H](OC(=O)c2ccccc2-c2ccccc2)[C@@H](NC(=O)c2ccccc2)c2cc(OCCCO)ccc2N1C(=O)c1ccccc1 | -0.356 | 0.558 | 0.59 | 0.847 | 0.378 | 0.673 | 0.629 | 0.292 | 0.0533 | 0.354 (inactive) |
| CC(=O)n1cc(C(O)C2C=CC3C(=O)N(c4ccccc4)C(=O)C3N2Nc2ccc(C(C)C)cc2)c2ccccc21 (stereo not given) | 0.701 | 1.2 | 1.03 | 1.02 | 1 | 0.672 | 0.662 | 0.304 | 0.743 | 0.22 (inactive) |
| CC1CC/C=C\[C@H]2OC34C=CCN(C(C)(C)C)C(=O)[C@H]3N(C(CO)C(C)C)C(=O)[C@@H]4C2C(=O)O1 (stereo not given in full) | -0.0256 | -0.181 | 0.102 | -1.26 | 0.276 | 0.365 | -0.428 | 0.659 | -0.324 | -0.0671 (inactive) |
| CC(=O)NCCCC[C@@H]1NC(=O)[C@@H]2C[C@H](C(=O)NCCCCCCN)[C@H](c3cccc(OCCO)c3)N2C1=O | 1.86 | 0.286 | 0.367 | 1.01 | 0.382 | -0.0704 | 0.266 | -0.555 | 1.11 | -0.352 (inactive) |
| COC(=O)[C@@]1(Cc2ccc(OC)cc2)[C@H]2c3cc(C(=O)N4CCCC4)n(Cc4cc(C)n(C)n4)c3C[C@H]2CN1C(=O)c1ccccc1 | 1.58 | 1.17 | 2.74 | 1.05 | -0.326 | -0.622 | 1.16 | -0.801 | 1.33 | 0.769 (inactive) |
| CCOC(=O)C1=C[C@@H](C(C)(C)C)N(S(=O)(=O)c2ccc(C)cc2)[C@H]1c1ccc(C)cc1 | 0.505 | 1.16 | -0.115 | 0.958 | 1.29 | 0.949 | 4.52 | 1.12 | 0.764 | 0.715 (inactive) |
| COCCOC(=O)N1C(=O)[C@@]2(c3cc(C#CCNC(N)=O)ccc31)[C@H](c1ccc(O)cc1)N1[C@H](c3ccccc3)[C@H](c3ccccc3)OC(=O)[C@H]1[C@@H]2C(N)=O | -0.685 | -0.703 | -0.529 | -1.39 | -1.91 | -0.93 | 0.902 | -1.72 | -1.18 | -1.03 (inactive) |
| COCCOC(=O)N1C(=O)[C@@]2(c3cc(C#CCC(C(=O)OC)C(=O)OC)ccc31)[C@H](c1ccc(O)cc1)N1[C@H](c3ccccc3)[C@H](c3ccccc3)OC(=O)[C@H]1[C@@H]2C(=O)NC[C@H](O)c1ccccc1 | 0.135 | 1.19 | 0.933 | 0.8 | 1.11 | -0.011 | -0.236 | 0.222 | 1.03 | 1.04 (inactive) |

Reference: PubChem BioAssay
